Inhibition data for 63 compounds are collected here from PubChem BioAssay AID624330 (Southern Research Specialized Biocontainment Screening …, 2012).

Screen size: about 340,000 compounds; about 2,100 (0.62%) were called active.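 How the source made its calls: active means first-screen hits whose inhibition reached a set limit at any dose in the follow-up dose series; inconclusive means inhibition above the set first-screen limit but never retested; inactive means the rest.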 These entries were drawn from the full list. Entries with a potency or affinity are not part of this list.

The target of the assay is Rac GTPase-activating protein 1 (Homo sapiens) (UniProt Q9H0H5). As to the kind of experiment: MgcRacGAP GTPase-activating activity inhibitors, confirmation, biochemical, ADP Hunter fluorescence, primary and confirmatory (AID 624330).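 Further: fluorescence reports GDP produced by GAP-driven GTP hydrolysis.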 Conditions: MgcRacGAP-stimulated Rac1 GTP hydrolysis, at 30 µM, stronger effect = higher value, GST-tagged Rac1 F28L mutant substrate.
Rac GTPase-activating protein 1 (Homo sapiens), sequence (Q9H0H5 whole entry, looked up): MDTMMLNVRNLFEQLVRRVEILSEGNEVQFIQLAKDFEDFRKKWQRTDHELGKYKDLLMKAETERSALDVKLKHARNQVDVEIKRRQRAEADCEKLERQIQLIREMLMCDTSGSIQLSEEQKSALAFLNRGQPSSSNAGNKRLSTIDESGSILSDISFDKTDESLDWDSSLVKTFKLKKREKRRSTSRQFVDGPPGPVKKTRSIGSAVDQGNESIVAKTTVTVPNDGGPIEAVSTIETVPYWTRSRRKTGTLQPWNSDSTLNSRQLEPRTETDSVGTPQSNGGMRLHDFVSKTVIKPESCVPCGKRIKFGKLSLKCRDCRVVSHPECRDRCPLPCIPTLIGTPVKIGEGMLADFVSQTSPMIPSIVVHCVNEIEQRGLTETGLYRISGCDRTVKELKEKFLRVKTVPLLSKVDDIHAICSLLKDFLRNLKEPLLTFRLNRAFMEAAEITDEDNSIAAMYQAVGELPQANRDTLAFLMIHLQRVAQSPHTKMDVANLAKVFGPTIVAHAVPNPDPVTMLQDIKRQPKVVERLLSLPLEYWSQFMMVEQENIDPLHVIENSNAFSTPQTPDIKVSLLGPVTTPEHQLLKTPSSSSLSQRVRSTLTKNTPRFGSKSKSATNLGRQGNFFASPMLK
Turning to `CCOC(=O)CCc1c(C)nc2cc(-c3ccc(Cl)cc3)[nH]n2c1=O`, the inhibition was -6.3% (inactive).

Turning to `O=C(CCNC(=O)c1ccco1)Nc1ccc(SC(F)F)cc1`, the inhibition is -1.92% (inactive).

`COc1ccc(N2CCN(C(=O)CSc3nnnn3C3CC3)CC2)cc1`: the inhibition was 16.6% (inactive).

Consider `Cc1nnc(SCC(=O)N2CCN(c3ccccc3)CC2)n1C1CC1`, for which the inhibition is 5.61% (inactive).

Turning to `O=C(CSc1nnnn1C1CC1)N1CCN(c2cccc(Cl)c2)CC1`, the inhibition was 6.11% (inactive).

In the case of `COc1ccc(N2CCN(C(=O)CSc3nnc(C4CC4)n3C3CC3)CC2)cc1`, the inhibition is 24.3% (inactive).

Consider `C[C@@H]1[C@H]2CCCC[C@H]2CN(C(=O)OC(C)(C)C)[C@@H]1CC(=O)c1ccccc1`, for which the inhibition was 12.5% (inactive).

With `COc1ccc(CN2CCS(=O)(=O)CC2)cc1OC`, the inhibition was -1.72% (inactive).

Turning to `CCOC(=O)C1CCCN(S(=O)(=O)c2ccc(Cl)nc2)C1` (stereo not drawn), the inhibition was 0.62% (inactive).

Consider `CCC(=O)c1ccccc1OCCN1C(=O)NC(C)(C)C1=O`, for which the inhibition was 3.57% (inactive).

Consider `Cc1ccc(CNCc2ccccc2Cl)cc1`, for which the inhibition is 3.27% (inactive).

On to `Clc1ccccc1CNCc1ccncc1`, for which the inhibition is -5.2% (inactive).

With `Fc1ccccc1CNCc1ccc2c(c1)OCO2`, the inhibition is 6.19% (inactive).

Turning to `Cc1ccccc1CNCc1ccc2c(c1)OCO2`, the inhibition was 25.3% (inactive).

Take `CC1=C(C(=O)NC(C)CCc2ccccc2)C2(CCC(C)CC2)OC1=O` (stereo not drawn): the inhibition is 9.85% (inactive).

For the compound `O=C(C[n+]1cccc(/C=N/O)c1)N(Cc1ccccc1)Cc1ccccc1`, the inhibition was 2.39% (inactive).

For `COc1ccc(CCNC(=O)CSc2n[nH]c(N)n2)cc1`, the inhibition is 9.27% (inactive).

On to `Cc1csc(=O)n1CCC(=O)OCC(=O)Nc1ccc(S(N)(=O)=O)cc1`, for which the inhibition is 6.26% (inactive).

In the case of `O=C(CCN1C(=O)[C@@H]2Cc3ccccc3CN2C1=O)NCc1ccccc1Cl`, the inhibition is 13.7% (inactive).

`CCOc1ccc(S(=O)(=O)N2CCCC(C(=O)Nc3ccccc3)C2)cc1` (stereo not drawn): the inhibition is 4.61% (inactive).

In the case of `COc1cc(CC(=O)OCC(=O)Nc2ccc([N+](=O)[O-])cc2)cc(OC)c1OC`, the inhibition was 13.3% (inactive).

As to `CCN(CC)S(=O)(=O)c1ccc(NC(=O)COC(=O)CCc2cc(OC)c(OC)c(OC)c2)cc1`, the inhibition is 1.83% (inactive).

As to `COc1ccccc1/C=C(/C(=O)OCC(=O)Nc1ccccc1C)c1ccccc1`, the inhibition is 8.5% (inactive).

As for `COc1cc(CC(=O)OCC(=O)Nc2ccc3c(c2)OCO3)cc(OC)c1OC`, the inhibition was 12.4% (inactive).

`CCc1ccc(NC(=O)COC(=O)/C(=C/c2ccccc2OC)c2ccccc2)cc1`: the inhibition is -0.32% (inactive).

As for `CCN(c1ccc(NC(=O)COC(=O)CCc2cc(OC)c(OC)c(OC)c2)cc1)C(C)C`, the inhibition is 14.8% (inactive).

Turning to `COc1ccc(NC(C)=O)cc1C`, the inhibition was 16.4% (inactive).

In the case of `COCc1cc(C)n(CC(=O)Nc2ccc(N3CCOCC3)cc2)c(=O)c1C#N`, the inhibition was 1.03% (inactive).

As to `Nc1c(C(=O)c2cccs2)oc2ccccc12`, the inhibition was 6.17% (inactive).

As to `Cc1ccc(C(=O)OCc2nnc(-c3ccccc3)o2)o1`, the inhibition was 6.62% (inactive).

`O=c1c2ccccc2[nH]c(=S)n1CCCN1CCOCC1`: the inhibition is 4.66% (inactive).

As for `COCCCn1c(=S)[nH]c2c(sc3ccccc32)c1=O`, the inhibition was 21% (inactive).

Take `CCN(CC)S(=O)(=O)c1cc(C(=O)OCC(=O)Nc2ccc(-c3nc4ccc(C)cc4s3)cc2)ccc1F`: the inhibition was 4.33% (inactive).

Regarding `Nc1nc2c(s1)COc1ccccc1-2`, the inhibition was 4.85% (inactive).

`COc1ccc2c(c1)-c1nc(NC(=O)c3ccco3)sc1CC2`: the inhibition is 8.71% (inactive).

Consider `CC(=O)Nc1nc2c(s1)CCc1ccccc1-2`, for which the inhibition was 8.9% (inactive).

As to `COc1ccc2c(c1)-c1nc(NC(=O)c3cccs3)sc1CC2`, the inhibition was 8.83% (inactive).

For the compound `CCc1ccc(N2CCN(C(=O)N3CCOCC3)CC2)cc1`, the inhibition was 7.01% (inactive).

On to `Cc1ccc(CNc2ccc(N3CCOCC3)c(C(=O)O)c2)s1`, for which the inhibition is 6.12% (inactive).

Turning to `CC(=O)N1CCN(c2ccc(NC(=O)c3ccc(Cl)cc3)cc2)CC1`, the inhibition was 4.31% (inactive).

With `O=S(=O)(c1ccc(NCc2ccccc2)cc1)N1CCOCC1`, the inhibition is 5.28% (inactive).

With `c1cc(CNc2ccc(N3CCOCC3)cc2)ccn1`, the inhibition was 13.9% (inactive).

For the compound `CC(=O)c1ccc(N2CCN(C(=O)Nc3ccc(C(C)C)cc3)CC2)cc1`, the inhibition is 6.75% (inactive).

`CC(=O)N1CCN(c2ccc(NCc3ccc(C)s3)cc2)CC1`: the inhibition was 30.4% (inactive).

On to `CCC(=O)N1CCN(c2ccc(NC(=O)COc3ccc(CC)cc3)cc2)CC1`, for which the inhibition is 3.4% (inactive).

With `Cc1cc(=O)[nH]c(NN=C2C3CC4CC(C3)CC2C4)n1`, the inhibition is -3.7% (inactive).

For `CS(=O)(=O)NNC(=O)C1Cc2c(ccc3ccccc23)O1` (stereo not drawn), the inhibition is 8.23% (inactive).

In the case of `CC1CCCC(C)N1CCNC(=O)Nc1ccc(Cl)cc1` (stereo not drawn), the inhibition was 6.73% (inactive).

Turning to `COc1ccc(NC(=O)C2CCN(C(=O)[C@@H]3Cc4ccccc4CN3)CC2)cc1`, the inhibition was -3.28% (inactive).

Consider `O=C(OCc1ccccc1)/C(=C/c1cccc2ccccc12)NC(=O)c1ccccc1`, for which the inhibition is 4.32% (inactive).

With `N#CC1=C(c2ccc(-c3ccccc3)cc2)COC1=O`, the inhibition was 7.38% (inactive).

Regarding `CC(=O)N1CCN(c2ccc(NC(=O)C(c3ccccc3)c3ccccc3)cc2)CC1`, the inhibition is 3.06% (inactive).

In the case of `CC(=O)N1CCN(c2ccc(NC(=O)c3ccc(F)cc3)cc2)CC1`, the inhibition was 13.2% (inactive).

In the case of `CC(=O)N1CCN(c2ccc(NC(=O)c3ccccc3)cc2)CC1`, the inhibition was 11.9% (inactive).

As to `CCc1ccc(NC2CC(=O)N(c3ccc(OC)cc3OC)C2=O)cc1` (stereo not drawn), the inhibition is 4.67% (inactive).

With `CC(C)c1ccc(S(=O)(=O)Nc2ccc(N3CCOCC3)cc2)cc1`, the inhibition was 8.59% (inactive).

Turning to `COc1cccc(N2C(=O)CC(Nc3ccc(N4CCOCC4)cc3)C2=O)c1` (stereo not drawn), the inhibition is 20.1% (inactive).

As to `CCc1ccc(NC(=O)N2CCN(c3ccc(F)cc3)CC2)cc1`, the inhibition is 2.99% (inactive).

Consider `CC(C)c1ccc(C(=O)Nc2ccc(N3CCOCC3)cc2)cc1`, for which the inhibition is 7.63% (inactive).

Consider `O=C(CSc1nnc(-c2cccnc2)o1)Nc1ccc(F)cc1`, for which the inhibition was 13.2% (inactive).

For the compound `Clc1nc(-c2ccccc2)c2ccccc2n1`, the inhibition was 10.5% (inactive).

Consider `CC(=O)c1cc(Cc2csc(C(C)=O)c2)cs1`, for which the inhibition is 1.28% (inactive).

`CN(C(=O)COC(=O)c1cccs1)c1c(N)n(Cc2ccccc2)c(=O)[nH]c1=O`: the inhibition is 4.09% (inactive).
